Test results taken from PubChem BioAssay (EPA / NIEHS).
Values joined by “and” are separate entries in the source; they are usually repeats but may differ in a detail not shown here. Equal entries are not always repeated. A structure can be active in one record and inactive in another. Active and inactive are the calls of the source. The calls were made as follows: active = hit-call score of the fitted dose curve at least 0.9, where 1 is the maximum; inactive = score below 0.9.

Tests used:
Conditions in all cases: mRNA level, 48 h; actives raise or lower the signal
[1] = read-out: JUN Transcription Factor, JUN (gene 3725); test: LTEA_HepaRG_JUN: Life Technologies and Expression Analysis (LTEA) Assay for JUN Transcription Factor using HepaRG (AID 2283513)
Outline: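 Gene-expression endpoint: JUN mRNA (qRT-PCR, normalized to three reference genes) in HepaRG cultures treated 48 h with chemicals, duplicate wells, 100 uM maximum with half-log dilutions; bidirectional fitting relative to 0.5% DMSO.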

[2] = read-out: Lipase C (LIPC), LIPC (gene 3990); test: LTEA_HepaRG_LIPC: Life Technologies and Expression Analysis (LTEA) Assay for Lipase C (LIPC) using HepaRG (AID 2283514)
Outline: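 HepaRG, 48 h exposure, 8-pt half-log series from 100 uM in 0.5% DMSO, duplicates. Readout: LIPC mRNA by Fluidigm qRT-PCR, housekeeping-normalized (ACTB/GAPDH/POLR2A). Gain or loss fitted bidirectionally against DMSO baseline.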

[3] = read-out: Lipoprotein lipase (LPL), LPL (gene 4023); test: LTEA_HepaRG_LPL: Life Technologies and Expression Analysis (LTEA) Assay for Lipoprotein lipase (LPL) using HepaRG (AID 2283515)
Outline: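 HepaRG, 48 h exposure, 8-pt half-log dilutions from 100 uM, 0.5% DMSO vehicle, duplicates; qRT-PCR (Fluidigm array) of LPL mRNA vs housekeeping genes; bidirectional curve fit relative to DMSO baseline.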

[4] = read-out: MicroRNA 122 (MIR122), gene 406906; test: LTEA_HepaRG_MIR122: Life Technologies and Expression Analysis (LTEA) Assay for MicroRNA 122 (MIR122) using HepaRG (AID 2283516); also: the transcript read is the microRNA miR-122
Outline: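 Changes in transcript abundance, up or down relative to 0.5% DMSO vehicle, were scored after 48 h chemical treatment of HepaRG cells (maximum 100 uM). Quantification used TaqMan qRT-PCR normalized to housekeeping genes.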

[5] = read-out: matrix metalloproteinase-10 (MMP10), MMP10 (gene 4319); test: LTEA_HepaRG_MMP10: Life Technologies and Expression Analysis (LTEA) Assay for matrix metalloproteinase-10 (MMP10) using HepaRG (AID 2283517)
Outline: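 Transcript levels come from Fluidigm qRT-PCR normalized to three housekeeping genes, with curves fitted bidirectionally against 0.5% DMSO. Human HepaRG cells were dosed for 48 hours at concentrations up to 100 uM.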

MYC, MYC (gene 4609) = test: LTEA_HepaRG_MYC: Life Technologies and Expression Analysis (LTEA) Assay for MYC using HepaRG (AID 2283518)
Outline: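 MYC transcript changes, up or down relative to 0.5% DMSO, from TaqMan qRT-PCR normalized to three housekeeping genes. Human HepaRG cultures received chemicals for 48 h at eight half-log concentrations up to 100 uM, in duplicate.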

[6] = read-out: matrix metalloproteinase-3 (MMP3), MMP3 (gene 4314); test: LTEA_HepaRG_MMP3: Life Technologies and Expression Analysis (LTEA) Assay for matrix metalloproteinase-3 (MMP3) using HepaRG (AID 2283519)
Outline: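 qRT-PCR read-out of MMP3 mRNA (normalised to three housekeeping genes) in HepaRG liver cells after 48 h chemical exposure; 8-point half-log series, top 100 uM, 0.5% DMSO vehicle. Bidirectional curve fitting against DMSO baseline.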

[7] = read-out: Paternally Expressed 10 (PEG10), PEG10 (gene 23089); test: LTEA_HepaRG_PEG10: Life Technologies and Expression Analysis (LTEA) Assay for Paternally Expressed 10 (PEG10) using HepaRG (AID 2283520);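 as to AC50: differentiated HepaRG human liver cells in serum-free induction medium with 0.5% DMSO; PEG10 transcript by qRT-PCR normalised to ACTB GAPDH and POLR2A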
Outline: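 After 48 h exposure of differentiated HepaRG cells (0.5% DMSO vehicle, eight concentrations up to 100 uM, duplicates), PEG10 mRNA was measured by TaqMan qRT-PCR. Values were normalised to endogenous control genes and analysed bidirectionally against vehicle.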

[8] = read-out: Protein phosphatase 2A (PPP2R4), PTPA (gene 5524); test: LTEA_HepaRG_PPP2R4: Life Technologies and Expression Analysis (LTEA) Assay for Protein phosphatase 2A (PPP2R4) using HepaRG (AID 2283522)
Outline: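 Using HepaRG cultures maintained in 0.5% DMSO, chemicals are tested 48 h at up to 100 uM in duplicate. Induction or suppression of PPP2R4 mRNA, measured by qRT-PCR, is fitted bidirectionally against the vehicle baseline.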

[9] = read-out: solute carrier (SLC22A1), SLC22A1 (gene 6580); test: LTEA_HepaRG_SLC22A1: Life Technologies and Expression Analysis (LTEA) Assay for solute carrier (SLC22A1) using HepaRG (AID 2283524);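 as to AC50: differentiated human HepaRG liver cells in serum-free induction medium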
Outline: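 qRT-PCR readout (TaqMan, Fluidigm arrays) of SLC22A1 transcript, normalized to three housekeeping genes; bidirectional curve fit relative to 0.5% DMSO vehicle. Differentiated human HepaRG cells, 48 h chemical exposure, top concentration 100 uM, half-log steps, eight points.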

[10] = read-out: Pyruvate Dehydrogenase Kinase 4 (PDK4), PDK4 (gene 5166); test: LTEA_HepaRG_PDK4: Life Technologies and Expression Analysis (LTEA) Assay for Pyruvate Dehydrogenase Kinase 4 (PDK4) using HepaRG (AID 2283525)
Outline: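 HepaRG (human liver line), 48 h chemical exposure, 8-pt half-log CRC top 100 uM, 0.5% DMSO vehicle, duplicates. Readout: TaqMan qRT-PCR of PDK4 mRNA, housekeeping-normalized; gain/loss fit relative to DMSO baseline.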

[11] = read-out: NAD(P)H dehydrogenase [quinone] 1 (NQO1), NQO1 (gene 1728); test: LTEA_HepaRG_NQO1: Life Technologies and Expression Analysis (LTEA) Assay for NAD(P)H dehydrogenase [quinone] 1 (NQO1) using HepaRG (AID 2283526)
Outline: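 In this assay, gene expression is read by qRT-PCR after 48 h exposure of HepaRG cells to eight concentrations (max 100 uM, half-log) in 0.5% DMSO. Each chemical runs in duplicate, and activity is scored relative to vehicle.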

[12] = read-out: Nuclear factor erythroid 2-related factor 2 (Homo sapiens) (UniProt Q16236); test: LTEA_HepaRG_NFE2L2: Life Technologies and Expression Analysis (LTEA) Assay for Nuclear factor erythroid 2-related factor 2 (NFE2L2) Transcription Factor using HepaRG (AID 2283527)
Outline: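 HepaRG, 48 h dosing, 8-pt half-log series from 100 uM in 0.5% DMSO, duplicates. Read-out: NFE2L2 mRNA by qRT-PCR (ACTB/GAPDH/POLR2A normalization). Bidirectional curve fit vs DMSO baseline.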

[13] = read-out: succinate dehydrogenase complex iron sulfur subunit B (SDHB), SDHB (gene 6390); test: LTEA_HepaRG_SDHB: Life Technologies and Expression Analysis (LTEA) Assay for succinate dehydrogenase complex iron sulfur subunit B (SDHB) using HepaRG (AID 2283528)
Outline: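 HepaRG, 48 h exposure, 8-pt half-log series from 100 uM in 0.5% DMSO, duplicates. Readout: SDHB mRNA by Fluidigm qRT-PCR vs housekeeping genes; bidirectional fit relative to DMSO.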

[14] = read-out: solute carrier (SLCO1B1), SLCO1B1 (gene 10599); test: LTEA_HepaRG_SLCO1B1: Life Technologies and Expression Analysis (LTEA) Assay for solute carrier (SLCO1B1) using HepaRG (AID 2283530)
Outline: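 SLCO1B1 transcript levels were quantified by TaqMan qRT-PCR using three housekeeping genes for normalization. This followed 48 h chemical exposure (100 uM top, half-log, 8 points, 0.5% DMSO) of HepaRG liver cells, with gain or loss fitted relative to DMSO.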

[15] = read-out: sulfotransferase 2A1 (SULT2A1), SULT2A1 (gene 6822); test: LTEA_HepaRG_SULT2A1: Life Technologies and Expression Analysis (LTEA) Assay for sulfotransferase 2A1 (SULT2A1) using HepaRG (AID 2283531)
Outline: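 Expression change of SULT2A1, by qRT-PCR with three housekeeping-gene normalization, was scored bidirectionally versus DMSO. Cells: differentiated HepaRG, dosed in duplicate for 48 h across 8 points, highest 100 µM, half-log dilution, 0.5% DMSO.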

[16] = read-out: Transforming Growth Factor (TGFA), TGFA (gene 7039); test: LTEA_HepaRG_TGFA: Life Technologies and Expression Analysis (LTEA) Assay for Transforming Growth Factor (TGFA) using HepaRG (AID 2283532)
Outline: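 qRT-PCR read-out of TGFA transcript, normalized to three housekeeping genes, fitted bidirectionally against 0.5% DMSO baseline. Human HepaRG cultures received chemicals for 48 h at eight half-log concentrations, top 100 uM.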

[17] = read-out: Phosphatase and tensin (PTEN), PTEN (gene 5728); test: LTEA_HepaRG_PTEN: Life Technologies and Expression Analysis (LTEA) Assay for Phosphatase and tensin (PTEN) using HepaRG (AID 2283523)
Outline: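 HepaRG, 48 h exposure, 8-pt half-log series from 100 uM top, 0.5% DMSO vehicle, duplicates. Readout: Fluidigm qRT-PCR of PTEN transcript; housekeeping normalization (ACTB, GAPDH, POLR2A). Gain or loss fitted relative to DMSO baseline.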

Measured: AC50

Chain of Nuclear factor erythroid 2-related factor 2 (Homo sapiens) (Q16236 whole entry, looked up): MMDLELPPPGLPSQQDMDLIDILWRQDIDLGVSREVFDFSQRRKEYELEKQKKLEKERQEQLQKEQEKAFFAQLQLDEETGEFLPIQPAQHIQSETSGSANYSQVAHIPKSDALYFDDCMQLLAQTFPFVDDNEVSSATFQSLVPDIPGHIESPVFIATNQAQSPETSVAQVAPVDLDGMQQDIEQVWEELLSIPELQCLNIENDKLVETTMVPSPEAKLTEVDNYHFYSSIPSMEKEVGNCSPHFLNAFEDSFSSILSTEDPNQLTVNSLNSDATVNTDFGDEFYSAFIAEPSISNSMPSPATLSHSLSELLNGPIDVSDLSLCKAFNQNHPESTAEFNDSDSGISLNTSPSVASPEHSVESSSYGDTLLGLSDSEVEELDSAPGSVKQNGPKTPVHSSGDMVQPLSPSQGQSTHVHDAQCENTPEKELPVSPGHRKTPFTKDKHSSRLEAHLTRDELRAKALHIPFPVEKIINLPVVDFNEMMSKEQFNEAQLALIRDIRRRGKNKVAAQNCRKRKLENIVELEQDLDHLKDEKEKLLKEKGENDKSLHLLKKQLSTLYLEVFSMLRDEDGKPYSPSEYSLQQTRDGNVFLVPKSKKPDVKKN

CO/C=C(/C(=O)OC)c1ccccc1Oc1cc(Oc2ccccc2C#N)ncn1
inactive: [1] | [8] | [10] | [11] | [12] | [13]
active: [2] 80.8 µM and 75.3 µM and 71.2 µM | [3] 82.4 µM and 82.1 µM and 85.2 µM | [4] 72 µM and 83.7 µM and 74.3 µM | [5] 81 µM and 66.5 µM and 34.6 µM | MYC, MYC (gene 4609) 77.8 µM and 90 µM and 90.3 µM | [6] 83.2 µM and 79.1 µM and 78.9 µM | [7] 27.9 µM and 26.6 µM and 17.5 µM | [9] 78 µM and 70.5 µM and 68.7 µM | [10] 18.6 µM | [12] 77.7 µM and 74.5 µM | [14] 76.2 µM and 72.9 µM and 75.6 µM | [15] 80.9 µM and 81.2 µM and 94.4 µM | [16] 84.4 µM and 81.8 µM and 84.8 µM

N#Cc1nn(-c2c(Cl)cc(C(F)(F)F)cc2Cl)c(N)c1S(=O)C(F)(F)F (stereo not given)
active: [1] 50.2 µM | [2] 42.6 µM | [3] 31.3 µM | [4] 59.2 µM | [5] 30.7 µM | MYC, MYC (gene 4609) 35.1 µM | [6] 50.2 µM | [7] 23.6 µM | [8] 11.5 µM | [9] 19.6 µM | [10] 23.1 µM | [11] 81.6 µM | [12] 83 µM | [14] 36.2 µM | [15] 50.2 µM | [16] 33.2 µM
inactive: [13]

O=C(O)c1nc(Cl)ccc1Cl
inactive: [1] | [2] | [3] | [4] | [5] | MYC, MYC (gene 4609) | [6] | [7] | [8] | [17] | [9] | [10] | [11] | [12] | [13] | [14] | [15] | [16]
active: [10] 50 µM
